Laboratory results as given in ChEMBL document CHEMBL4513216, “Probing the Open Global Health Chemical Diversity Library for Multistage-Active Starting Points for Next-Generation Antimalarials” (ACS Infect Dis, 2020).
About 8,600 (12%) of roughly 69,000 compounds showed an effect of 50% or more. What follows is part of a selection rich in strong results, with near analogues and random picks from the rest.

tested on: Plasmodium berghei; assay: Screen against P. berghei liver stage (PbLuc), transformed with Luciferase, at 10uM; type: functional, HepG2; conditions: tested at 10 uM

Compound | INHIBITION [%]
CCn1c(CN2CCN(CCOC)CC2)nc2c(F)cccc21 | 46.95
CCc1ccc(S(=O)(=O)N2Cc3c(CN(C)C)nn(C)c3C2)cc1 | 72
Cc1cc(N2CCC(c3n[nH]c4nccnc34)C2)ncn1 (stereo not drawn) | -4.51
COc1ccc(S(=O)(=O)N[C@H]2CN(C(C)=O)C[C@@H]2C2CC2)cc1C | 9.63
Cc1cc(C[S+]([O-])Cc2ccccc2F)no1 (stereo not drawn) | 40.7
CN(C)C(=O)COC1COC2(CCN(c3cccc(F)c3)CC2)C1 (stereo not drawn) | 42.7
COc1c(C2CCCN2C(=O)c2c(C)noc2C)c(C)nn1C (stereo not drawn) | 19.4
Cc1noc(C(C)N2CCN(CCN3CCCC3=O)CC2)n1 (stereo not drawn) | -29.1
c1cc(CNCC2CNc3ccnn3C2)cc(OC2CCCC2)n1 (stereo not drawn) | 60.7
c1ccc(CCN2CCN(c3ccc4nncn4n3)CC2)cc1 | 60.9
COCC1CN(S(=O)(=O)Cc2ccc(C)cc2)Cc2c1cnn2C (stereo not drawn) | -0.554
CCOc1ccc(Cl)cc1CCNC(=O)c1ccc(=O)n(C)c1 | -10.8
O=C(NCC(F)(F)F)C1=NOC2(CCCNC2)C1 (stereo not drawn) | 52.9
COc1cccc(-c2n[nH]cc2CNC2CCC(O)CC2)c1 (stereo not drawn) | 19.4
CC(C)(C)OC(=O)N1CCCN1C(=O)c1cccc2cc[nH]c12 | 56.5
COc1ccc(CNC(=O)Nc2ccc(N3CCCC3)nc2)cc1O | 26.4
CC(=O)Nc1ccc2nc(CN(C)Cc3snnc3C)ccc2c1 | 11.4
Cc1cc(C[C@@H]2CCC[C@H]2NCc2ccc(C(F)(F)F)cc2)on1 | 41.2
COc1ccc(C(C)CCNC2CCN(c3ccccn3)CC2)cc1 (stereo not drawn) | 53.4
Cc1noc([C@H]2C[C@H]3CN(C(=O)Cc4ccsc4)CC[C@H]3O2)n1 | -14.1
CC(=O)N1CCOCC2(CN(Cc3ccc(C)o3)CCO2)C1 (stereo not drawn) | 26.7
CS(=O)(=O)NC1(CCc2ccc(NC(=O)C3CC3)nc2)CCCCC1 | 40.6
CCCc1n[nH]c(C2CN(C(=O)c3cccc4[nH]ncc34)CCO2)n1 (stereo not drawn) | 33.3

Compound | INHIBITION [%]
CNC(=O)C1(CCCc2cnccn2)CCN1Cc1ccc(C)cc1 (stereo not drawn) | 24.585
Cn1ccnc1CN1CCC2(CC1)CC(NC(=O)c1ccccn1)CO2 (stereo not drawn) | 28.4
CC(C1CCN(C(=O)c2coc(CN3CCOCC3)c2)CC1)N(C)C (stereo not drawn) | 35.8
O=C(c1ccco1)N1CCN2C[C@H](OCc3cccnc3)C[C@H]2C1 | 12.4
CS(=O)(=O)N1CCC(Oc2ccc(C(=O)N3CCSCC3)cc2Cl)CC1 | 63.3
CCC(CNC(=O)c1ccc(Br)o1)N1CCc2ccccc2C1 (stereo not drawn) | 16.8
CN1CCN(C2CCN(CC(O)c3ccccc3)CC2)C1=O (stereo not drawn) | 16.715
COc1ccc(C(=O)Nc2cnn(CCN3CCOCC3)c2)c(O)c1 | 29.5
CNC(=O)C1(CCCc2cnccn2)CCN1CCc1ccccc1 (stereo not drawn) | 23.8
Cc1cccc(CN2CCC3(CC2)CN(c2cccnc2)C(=O)CO3)n1 | 30.3
O=C(C1CCOC1)N1CCc2ncnc(C3CC3)c2CC1 (stereo not drawn) | -13.4
COc1ccnc(N2CCN(C(=O)c3ccc(Cl)o3)CC2)n1 | -9.76
CN(CCc1nc2cc(Cl)ccc2[nH]1)C(=O)c1ncn[nH]1 | 16.5
Cc1nn(C)c(C)c1NC(=O)CN1CCN(c2nccs2)C(C)C1 (stereo not drawn) | 21.6
COC(=O)c1cccc(CNC(=O)CCC(F)(F)F)c1 | 4.68
CC1(C(=O)NCc2cccc(C(F)(F)F)c2)CCOCC1 | 15.9
Cn1nccc1-c1nnn2c1COCC(CNC1CCOCC1)C2 (stereo not drawn) | 45.7
Cc1cc(CN(C)C2CCN(c3cccc(-c4cscn4)c3)CC2)on1 | 44.8
CC(C)c1nnc(NC(=O)NC2CCN(Cc3ccccc3)C2)s1 (stereo not drawn) | -15.05
O=C(Cc1cccs1)N1CC[C@H]2[C@H]1CCN2Cc1cccnc1 | -25.8
Cc1ccc(S(=O)(=O)c2ncccc2CN2CCOCC2)cc1 | 37.8
CN(c1ccc(C(=O)NCCCN2CCOCC2)c(Cl)c1)S(C)(=O)=O | 46.8
CC(NC(=O)c1cccs1)C(=O)NCc1ccccn1 (stereo not drawn) | 21.6

Compound | INHIBITION [%]
COCCCNC(=O)c1cc(C(C)C)nc(N2CCCC2)n1 | -23.8
O[C@@H]1CN(Cc2ccc(F)c(F)c2)CC[C@H]1NCc1ccccn1 | 46.7
O=C(C1CCCc2[nH]ncc21)N1CCCCCC1 (stereo not drawn) | 46.6
CC(C)c1noc(-c2ccnc(-n3cnc(C(=O)O)c3)c2)n1 | -8.35
COC(=O)c1ccc(N(C(=O)c2cc(Cl)ccn2)C(C)C)c(C)c1 | 19.4
Cc1ccccc1OCCN1CCn2c(C)nnc2C1 | 27.6
CCn1cc(NC(=O)CCc2ccc3c(c2)OCCCO3)cn1 | 55.5
Cc1nc(C)c(C(=O)N2CCc3nc4sc(C)cc4c(=O)n3CC2)o1 | -12.9
COc1cc(N2C[C@@H]3COC[C@]3(COCc3ccncc3)C2)ncn1 | 34.6
Cc1ccc(C2CCCN(C(=O)c3cnn(C)c3)C2)nc1 (stereo not drawn) | 3.91
COc1ncccc1NC(=O)C1CC(=O)N(Cc2ccccn2)C1 (stereo not drawn) | -8.69
CN1CCN(C2CCN(CCCOc3ccc(F)cc3)CC2)C1=O | 47
Cc1ccc(NC(=O)c2coc(C)n2)c(C)c1 | 62.3
COC(=O)C(CNC(=O)Nc1cn[nH]c1)Cc1cccc(C)c1 (stereo not drawn) | 11.9
Nc1cc2c(nn1)CCN(C(=O)CCc1ccc3c(c1)OCO3)C2 | 32.9
CCC(CO)N(CC=C(C)C)Cc1ccsc1 (stereo not drawn) | 55
Cc1cc(C)n(CC2CCCN2Cc2nc(N)c3ccccc3n2)n1 (stereo not drawn) | 37.9
CNc1cc(N2CCC(O)(CNC(=O)c3ccc(C)nc3)C2)ncn1 (stereo not drawn) | 12.3
CCCc1nc(CNc2nc(C)nc3oc(C)nc23)cs1 | 50.8
Cn1cc(CN2CCC3(CC2)CCN(Cc2ccccn2)CC3)cn1 | 41.2
Cc1nn(-c2ccccc2)nc1C(=O)NCC(c1ccsc1)N(C)C (stereo not drawn) | 57.2
Cc1nc(C(C)NCc2cc(O)c3cccc(F)c3n2)cs1 (stereo not drawn) | -2.48
